Results published in paper PMC7862700, “An all-to-all approach to the identification of sequence-specific readers for epigenetic DNA modifications on cytosine”.

Tests used:
Assay in all cases: DAPPL (digital affinity profiling via proximity ligation, sequencing); 10 mM Tris-HCl pH 7.5, 50 mM NaCl, 1 mM DTT, 4% glycerol, room temperature, 30 min; GST-TFs on glutathione beads, 16-mer random dsDNA library, 0.1% formaldehyde crosslink after washing; high values mean tight binding
Conditions in all cases: protein: recombinant; tags: N-terminal GST; dsDNA, one strand shown
GABPA = target: T1, GABPA (Homo sapiens, UniProt Q06546 1-454)
T1 sequence: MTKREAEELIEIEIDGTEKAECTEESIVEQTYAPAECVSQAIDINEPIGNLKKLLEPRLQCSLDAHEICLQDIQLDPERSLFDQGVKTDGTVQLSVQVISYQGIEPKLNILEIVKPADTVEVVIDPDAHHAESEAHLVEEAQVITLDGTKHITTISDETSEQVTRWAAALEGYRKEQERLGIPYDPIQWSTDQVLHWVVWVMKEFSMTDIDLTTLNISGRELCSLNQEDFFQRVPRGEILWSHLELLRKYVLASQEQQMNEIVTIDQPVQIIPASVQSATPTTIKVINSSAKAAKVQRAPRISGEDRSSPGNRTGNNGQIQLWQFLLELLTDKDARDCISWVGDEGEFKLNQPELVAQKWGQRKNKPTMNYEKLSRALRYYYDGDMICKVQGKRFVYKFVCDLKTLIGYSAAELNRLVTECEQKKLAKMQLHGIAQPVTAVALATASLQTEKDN
How it was run: (§1)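 Beads coated with glutathione captured GST-fused human transcription factors that had been expressed in yeast, and the factors were then given DNA barcodes and pooled with a tag-only sample. The pools were incubated with 200 nmole of a random double-stranded 16-mer DNA library in Tris/NaCl/DTT/glycerol buffer for 30 min at room temperature, washed, crosslinked with 0.1% formaldehyde and proximity-ligated with BsaI/T4 ligase at 37 °C for 1 h. PCR amplification and Illumina NextSeq500 sequencing came last. Binding signal is each hexamer's read frequency for a factor divided by its frequency for the tag-only sample.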

ELF1 = ELF1 (Homo sapiens, UniProt P32519 1-619)
How it was run: as §1

EHF = target: T2, EHF (Homo sapiens, UniProt Q9NZC4 1-300)
T2 sequence: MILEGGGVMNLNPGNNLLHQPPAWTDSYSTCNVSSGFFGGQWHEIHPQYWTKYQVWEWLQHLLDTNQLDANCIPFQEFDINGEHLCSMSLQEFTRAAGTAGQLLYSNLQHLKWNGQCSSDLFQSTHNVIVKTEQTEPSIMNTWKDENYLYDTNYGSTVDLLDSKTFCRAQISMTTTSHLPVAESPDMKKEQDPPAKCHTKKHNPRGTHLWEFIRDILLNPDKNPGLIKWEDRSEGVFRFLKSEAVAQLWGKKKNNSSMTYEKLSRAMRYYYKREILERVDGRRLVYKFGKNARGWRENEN
How it was run: as §1

SPIB = SPIB (Homo sapiens, UniProt Q01892 1-262)
How it was run: as §1

ELK3 = target: T3, ELK3 (Homo sapiens, UniProt P41970 1-407)
T3 sequence: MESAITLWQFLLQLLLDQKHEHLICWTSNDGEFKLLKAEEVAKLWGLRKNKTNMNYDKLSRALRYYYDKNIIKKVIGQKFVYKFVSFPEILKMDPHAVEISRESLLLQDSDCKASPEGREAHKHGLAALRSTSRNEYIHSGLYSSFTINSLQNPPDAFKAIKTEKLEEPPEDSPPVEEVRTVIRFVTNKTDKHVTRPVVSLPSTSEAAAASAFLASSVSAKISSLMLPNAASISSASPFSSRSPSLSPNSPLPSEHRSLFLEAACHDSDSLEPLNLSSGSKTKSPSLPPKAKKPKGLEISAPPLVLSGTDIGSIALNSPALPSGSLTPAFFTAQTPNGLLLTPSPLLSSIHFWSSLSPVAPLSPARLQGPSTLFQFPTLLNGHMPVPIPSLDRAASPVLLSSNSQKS
How it was run: as §1

SPIC = target: T4, SPIC (Homo sapiens, UniProt Q8N5J4 1-248)
T4 sequence: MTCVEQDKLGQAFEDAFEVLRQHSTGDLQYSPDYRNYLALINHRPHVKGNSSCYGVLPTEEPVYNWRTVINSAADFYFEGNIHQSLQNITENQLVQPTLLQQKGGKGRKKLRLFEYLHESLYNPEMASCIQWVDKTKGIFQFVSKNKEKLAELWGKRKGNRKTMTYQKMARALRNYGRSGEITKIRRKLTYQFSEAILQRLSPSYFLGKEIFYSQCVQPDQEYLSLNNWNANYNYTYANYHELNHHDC
How it was run: as §1

ELF4 = ELF4 (Homo sapiens, UniProt Q99607 1-663)
How it was run: as §1

ELK4 = target: T5, ELK4 (Homo sapiens, UniProt P28324-2 1-405)
T5 sequence: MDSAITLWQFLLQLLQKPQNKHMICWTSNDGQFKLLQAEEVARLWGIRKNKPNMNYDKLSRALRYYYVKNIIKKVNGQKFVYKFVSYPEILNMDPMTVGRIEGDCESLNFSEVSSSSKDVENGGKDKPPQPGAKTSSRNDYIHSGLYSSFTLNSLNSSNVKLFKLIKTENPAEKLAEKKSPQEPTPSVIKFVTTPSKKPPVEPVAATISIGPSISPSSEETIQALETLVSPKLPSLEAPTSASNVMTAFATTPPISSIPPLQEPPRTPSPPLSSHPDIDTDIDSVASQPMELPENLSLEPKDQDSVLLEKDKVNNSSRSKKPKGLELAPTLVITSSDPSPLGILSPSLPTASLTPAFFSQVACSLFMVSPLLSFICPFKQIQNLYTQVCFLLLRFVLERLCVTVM
How it was run: as §1

ELF3 = target: T6, ELF3 (Homo sapiens, UniProt P78545 1-371)
T6 sequence: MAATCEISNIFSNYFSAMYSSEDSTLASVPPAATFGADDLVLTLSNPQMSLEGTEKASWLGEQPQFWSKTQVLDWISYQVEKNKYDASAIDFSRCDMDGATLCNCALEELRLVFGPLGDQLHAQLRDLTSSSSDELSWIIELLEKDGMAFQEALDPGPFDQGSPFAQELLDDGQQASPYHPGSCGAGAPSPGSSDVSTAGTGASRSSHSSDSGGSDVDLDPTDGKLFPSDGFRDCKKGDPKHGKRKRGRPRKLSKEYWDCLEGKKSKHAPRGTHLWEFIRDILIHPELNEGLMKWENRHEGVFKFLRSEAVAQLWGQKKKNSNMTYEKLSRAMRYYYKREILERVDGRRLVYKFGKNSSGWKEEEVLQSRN
How it was run: as §1

ETV1 = ETV1 (Homo sapiens, UniProt P50549 1-477)
How it was run: as §1

ERF = target: T7, ERF (Homo sapiens, UniProt P50548 1-548)
T7 sequence: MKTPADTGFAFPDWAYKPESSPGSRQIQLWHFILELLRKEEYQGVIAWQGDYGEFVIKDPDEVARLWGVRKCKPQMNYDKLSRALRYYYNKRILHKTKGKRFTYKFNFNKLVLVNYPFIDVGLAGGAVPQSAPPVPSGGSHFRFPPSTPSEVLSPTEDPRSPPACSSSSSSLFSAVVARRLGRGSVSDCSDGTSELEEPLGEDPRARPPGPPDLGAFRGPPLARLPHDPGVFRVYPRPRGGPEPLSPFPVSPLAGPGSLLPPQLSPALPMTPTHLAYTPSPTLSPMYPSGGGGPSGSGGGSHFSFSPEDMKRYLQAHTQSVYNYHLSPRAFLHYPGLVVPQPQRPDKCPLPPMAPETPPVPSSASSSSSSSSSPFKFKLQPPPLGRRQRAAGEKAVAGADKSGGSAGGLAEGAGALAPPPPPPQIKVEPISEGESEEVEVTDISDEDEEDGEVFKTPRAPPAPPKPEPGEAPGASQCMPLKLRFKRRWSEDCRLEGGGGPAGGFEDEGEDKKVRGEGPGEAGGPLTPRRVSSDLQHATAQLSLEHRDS
How it was run: as §1

ETV3L = target: T8, ETV3L (Homo sapiens, UniProt Q6ZN32 1-361)
T8 sequence: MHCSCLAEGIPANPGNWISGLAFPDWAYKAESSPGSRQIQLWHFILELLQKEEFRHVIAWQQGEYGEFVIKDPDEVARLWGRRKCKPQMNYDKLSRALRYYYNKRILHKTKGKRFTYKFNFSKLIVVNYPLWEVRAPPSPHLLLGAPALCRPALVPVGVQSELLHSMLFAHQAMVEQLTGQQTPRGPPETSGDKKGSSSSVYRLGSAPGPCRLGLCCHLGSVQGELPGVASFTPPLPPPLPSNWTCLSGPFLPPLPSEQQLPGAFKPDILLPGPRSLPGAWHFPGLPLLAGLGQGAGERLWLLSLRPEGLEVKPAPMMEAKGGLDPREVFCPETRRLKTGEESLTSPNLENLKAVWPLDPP
How it was run: as §1

ETS2 = target: T9, ETS2 (Homo sapiens, UniProt P15036 1-469)
T9 sequence: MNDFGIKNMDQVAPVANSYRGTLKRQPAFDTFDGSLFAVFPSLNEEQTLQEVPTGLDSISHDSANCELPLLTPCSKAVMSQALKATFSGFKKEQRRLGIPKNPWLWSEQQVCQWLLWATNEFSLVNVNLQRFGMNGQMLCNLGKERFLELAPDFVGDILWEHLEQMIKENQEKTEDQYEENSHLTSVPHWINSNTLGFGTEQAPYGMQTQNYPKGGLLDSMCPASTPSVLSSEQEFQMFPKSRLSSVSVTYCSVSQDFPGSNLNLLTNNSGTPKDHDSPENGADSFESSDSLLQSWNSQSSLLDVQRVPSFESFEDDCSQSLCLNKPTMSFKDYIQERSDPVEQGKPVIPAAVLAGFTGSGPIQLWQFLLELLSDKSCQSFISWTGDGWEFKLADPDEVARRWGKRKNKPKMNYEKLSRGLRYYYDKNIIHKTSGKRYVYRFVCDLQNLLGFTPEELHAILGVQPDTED
How it was run: as §1

SPDEF = target: T10, SPDEF (Homo sapiens, UniProt O95238 1-335)
T10 sequence: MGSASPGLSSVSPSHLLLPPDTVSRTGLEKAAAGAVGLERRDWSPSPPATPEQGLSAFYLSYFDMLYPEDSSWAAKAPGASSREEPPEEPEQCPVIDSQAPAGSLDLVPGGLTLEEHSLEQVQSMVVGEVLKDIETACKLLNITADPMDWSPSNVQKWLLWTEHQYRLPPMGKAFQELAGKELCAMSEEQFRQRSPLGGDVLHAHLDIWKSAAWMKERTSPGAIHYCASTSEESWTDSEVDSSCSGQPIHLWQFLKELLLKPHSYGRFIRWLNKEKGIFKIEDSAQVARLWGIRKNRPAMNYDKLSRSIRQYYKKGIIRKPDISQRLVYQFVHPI
How it was run: as §1

ETV7 = target: T11, ETV7 (Homo sapiens, UniProt Q9Y603 1-341)
T11 sequence: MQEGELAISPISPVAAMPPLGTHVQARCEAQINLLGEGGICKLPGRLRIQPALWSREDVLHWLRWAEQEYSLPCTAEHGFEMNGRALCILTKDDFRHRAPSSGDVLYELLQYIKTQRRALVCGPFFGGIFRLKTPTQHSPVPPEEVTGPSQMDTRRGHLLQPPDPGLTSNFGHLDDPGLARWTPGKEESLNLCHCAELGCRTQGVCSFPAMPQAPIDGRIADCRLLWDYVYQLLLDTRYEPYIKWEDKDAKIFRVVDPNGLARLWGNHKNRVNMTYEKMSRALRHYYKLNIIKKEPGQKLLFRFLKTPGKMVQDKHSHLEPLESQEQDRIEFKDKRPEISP
How it was run: as §1

ETV6 = ETV6 (Homo sapiens, UniProt P41212 1-452)
How it was run: as §1

Chain of ETV1 (P50549 whole entry): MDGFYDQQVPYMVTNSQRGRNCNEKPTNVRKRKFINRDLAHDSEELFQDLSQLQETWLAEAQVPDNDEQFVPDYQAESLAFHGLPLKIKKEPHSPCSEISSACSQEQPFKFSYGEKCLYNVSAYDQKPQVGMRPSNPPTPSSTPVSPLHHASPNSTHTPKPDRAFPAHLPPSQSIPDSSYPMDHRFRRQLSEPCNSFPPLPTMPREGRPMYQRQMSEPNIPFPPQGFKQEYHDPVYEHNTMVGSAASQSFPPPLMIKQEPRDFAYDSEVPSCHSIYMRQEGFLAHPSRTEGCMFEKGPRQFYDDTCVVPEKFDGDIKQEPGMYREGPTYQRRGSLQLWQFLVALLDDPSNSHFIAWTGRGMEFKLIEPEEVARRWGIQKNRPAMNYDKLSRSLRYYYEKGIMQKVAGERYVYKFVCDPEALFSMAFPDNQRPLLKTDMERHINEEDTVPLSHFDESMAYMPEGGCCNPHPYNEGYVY
Chain of SPIB (Q01892 whole entry): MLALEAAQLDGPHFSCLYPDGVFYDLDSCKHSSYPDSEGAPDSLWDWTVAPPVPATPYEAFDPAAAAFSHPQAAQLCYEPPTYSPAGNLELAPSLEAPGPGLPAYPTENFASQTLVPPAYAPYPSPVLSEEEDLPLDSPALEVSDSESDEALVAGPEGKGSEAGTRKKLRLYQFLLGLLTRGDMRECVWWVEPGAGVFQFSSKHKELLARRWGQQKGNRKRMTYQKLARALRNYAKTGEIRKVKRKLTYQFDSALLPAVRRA
Chain of ELF4 (Q99607 whole entry): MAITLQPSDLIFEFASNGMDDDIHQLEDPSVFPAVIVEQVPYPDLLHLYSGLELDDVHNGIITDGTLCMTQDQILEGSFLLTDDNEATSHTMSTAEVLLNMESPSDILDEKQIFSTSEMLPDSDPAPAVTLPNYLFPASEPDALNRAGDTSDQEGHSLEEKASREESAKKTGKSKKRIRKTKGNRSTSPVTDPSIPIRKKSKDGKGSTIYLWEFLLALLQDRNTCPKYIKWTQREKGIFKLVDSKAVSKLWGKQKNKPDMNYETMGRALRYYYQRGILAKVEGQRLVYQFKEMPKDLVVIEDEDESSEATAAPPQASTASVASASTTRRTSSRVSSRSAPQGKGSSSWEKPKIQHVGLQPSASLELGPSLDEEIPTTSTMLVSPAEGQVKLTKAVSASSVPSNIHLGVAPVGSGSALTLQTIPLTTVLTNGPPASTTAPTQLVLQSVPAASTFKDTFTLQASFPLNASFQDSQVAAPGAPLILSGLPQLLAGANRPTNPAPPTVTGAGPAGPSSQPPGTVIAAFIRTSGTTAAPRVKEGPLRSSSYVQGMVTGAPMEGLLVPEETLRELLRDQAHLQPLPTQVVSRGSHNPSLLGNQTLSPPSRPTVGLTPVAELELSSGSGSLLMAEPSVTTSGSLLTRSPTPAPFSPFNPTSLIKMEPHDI
Chain of ELF1 (P32519 whole entry): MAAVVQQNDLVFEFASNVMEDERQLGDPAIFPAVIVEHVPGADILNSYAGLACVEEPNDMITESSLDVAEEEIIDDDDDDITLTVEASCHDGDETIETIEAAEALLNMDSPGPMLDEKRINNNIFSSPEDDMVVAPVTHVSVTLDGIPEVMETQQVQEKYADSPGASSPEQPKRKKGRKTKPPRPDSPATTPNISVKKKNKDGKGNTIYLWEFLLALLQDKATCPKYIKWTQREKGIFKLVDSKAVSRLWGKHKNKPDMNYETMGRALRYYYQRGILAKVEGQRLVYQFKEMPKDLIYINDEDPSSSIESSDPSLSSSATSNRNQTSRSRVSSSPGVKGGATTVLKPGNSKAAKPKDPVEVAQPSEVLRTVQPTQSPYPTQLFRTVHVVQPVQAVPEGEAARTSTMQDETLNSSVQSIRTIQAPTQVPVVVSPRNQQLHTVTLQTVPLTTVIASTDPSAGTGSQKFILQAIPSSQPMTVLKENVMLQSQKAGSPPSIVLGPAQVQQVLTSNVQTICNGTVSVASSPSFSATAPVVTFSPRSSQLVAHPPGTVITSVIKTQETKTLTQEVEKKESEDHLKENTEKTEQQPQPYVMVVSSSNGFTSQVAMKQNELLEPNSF
Chain of ETV6 (P41212 whole entry): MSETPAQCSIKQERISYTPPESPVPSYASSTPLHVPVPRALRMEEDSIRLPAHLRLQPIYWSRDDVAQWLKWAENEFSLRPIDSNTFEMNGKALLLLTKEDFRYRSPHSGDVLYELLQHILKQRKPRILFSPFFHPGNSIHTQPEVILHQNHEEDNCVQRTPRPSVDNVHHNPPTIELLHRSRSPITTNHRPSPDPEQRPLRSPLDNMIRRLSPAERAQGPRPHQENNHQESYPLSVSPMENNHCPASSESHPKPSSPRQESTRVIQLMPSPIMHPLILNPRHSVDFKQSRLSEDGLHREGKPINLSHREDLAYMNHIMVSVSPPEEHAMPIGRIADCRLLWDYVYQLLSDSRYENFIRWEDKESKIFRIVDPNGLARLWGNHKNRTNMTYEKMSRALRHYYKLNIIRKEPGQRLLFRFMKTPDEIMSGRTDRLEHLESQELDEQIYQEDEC

Row | Sequence | binding signal (GABPA) | binding signal (ELF1) | binding signal (EHF) | binding signal (SPIB) | binding signal (ELK3) | binding signal (SPIC) | binding signal (ELF4) | binding signal (ELK4) | binding signal (ELF3) | binding signal (ETV1) | binding signal (ERF) | binding signal (ETV3L) | binding signal (ETS2) | binding signal (SPDEF) | binding signal (ETV7) | binding signal (ETV6)
1 | GCTAGT | 1.06 fold enrichment (6-mer frequency, TF over GST control) | 1.16 fold enrichment (6-mer frequency, TF over GST control) | 1.08 fold enrichment (6-mer frequency, TF over GST control) | 1.09 fold enrichment (6-mer frequency, TF over GST control) | 1.11 fold enrichment (6-mer frequency, TF over GST control) | 1.2 fold enrichment (6-mer frequency, TF over GST control) | 1.05 fold enrichment (6-mer frequency, TF over GST control) | 1.07 fold enrichment (6-mer frequency, TF over GST control) | 1.04 fold enrichment (6-mer frequency, TF over GST control) | 1.02 fold enrichment (6-mer frequency, TF over GST control) | 1.01 fold enrichment (6-mer frequency, TF over GST control) | 1 fold enrichment (6-mer frequency, TF over GST control) | 1.07 fold enrichment (6-mer frequency, TF over GST control) | 1.07 fold enrichment (6-mer frequency, TF over GST control) | 1.13 fold enrichment (6-mer frequency, TF over GST control) | 
2 | TAAGGG |  |  |  |  | 1.04 fold enrichment (6-mer frequency, TF over GST control) | 1.18 fold enrichment (6-mer frequency, TF over GST control) |  | 1.1 fold enrichment (6-mer frequency, TF over GST control) | 1.09 fold enrichment (6-mer frequency, TF over GST control) | 1.05 fold enrichment (6-mer frequency, TF over GST control) | 1.01 fold enrichment (6-mer frequency, TF over GST control) |  | 1 fold enrichment (6-mer frequency, TF over GST control) |  |  | 1.01 fold enrichment (6-mer frequency, TF over GST control)
